Reference: ChEMBL document CHEMBL1961873, “Compounds: GSK PKIS; Assays: Nanosyn kinase panel” (2012)

target: Casein kinase I isoform alpha (Homo sapiens) (UniProt P48729); conditions: at 0.1 µM
Sequence (P48729 2-337 limits assumed): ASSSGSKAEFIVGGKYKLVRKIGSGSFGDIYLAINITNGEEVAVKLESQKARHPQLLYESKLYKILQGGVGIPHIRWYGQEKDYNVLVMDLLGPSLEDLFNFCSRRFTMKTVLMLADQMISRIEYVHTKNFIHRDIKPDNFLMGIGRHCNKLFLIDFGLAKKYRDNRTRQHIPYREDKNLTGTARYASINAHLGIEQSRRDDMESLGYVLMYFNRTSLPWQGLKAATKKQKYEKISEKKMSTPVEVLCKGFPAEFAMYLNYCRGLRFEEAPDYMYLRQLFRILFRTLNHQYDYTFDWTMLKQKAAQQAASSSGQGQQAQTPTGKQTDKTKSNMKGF

| SMILES | inhibition [%] |
| --- | --- |
| CC(C)(CO)CNC(=O)c1ccc2c(c1)/C(=N/Nc1ccc(S(N)(=O)=O)cc1)C(=O)N2 | -1.33 |
| COc1ccc(-c2cc(-c3c[nH]nc3-c3ccccn3)ccn2)cc1 | 3.31 |
| CC(=O)NCc1cccc(C#Cc2cncnc2Nc2ccc(OCc3cccc(F)c3)c(Cl)c2)c1 | -1.4 |
| COc1ccc(CNC(=O)c2ccc(-c3cc(-c4nnc(C)o4)ccc3C)cc2)cc1 | -0.51 |
| O=S(=O)(CCNCc1ccc(-c2ccc3ncnc(Nc4ccc(OCc5cccc(F)c5)c(Cl)c4)c3c2)o1)c1ccccc1 | 4.43 |
| Nc1nc(-c2cccc(Cl)c2)c(-c2ccc3ncccc3n2)s1 | 1.48 |
| CS(=O)(=O)CCNCc1ccc(-c2ccc3ncnc(Nc4ccc(OCc5ccccc5)c(C(F)(F)F)c4)c3c2)o1 | 2.27 |
| CCN(CC)S(=O)(=O)c1ccc(OC)c(Nc2ncc(-c3ccccc3)o2)c1 | 1.13 |
| CS(=O)(=O)CCNCc1coc(-c2ccc3ncnc(Nc4ccc(OCc5ccccc5)cc4)c3c2)c1 | 1.56 |
| CCN1CCC(CC(=O)Nc2n[nH]c3nnc(-c4cccc(F)c4F)cc23)CC1 | 0.5 |
| CN1CCC(n2cnc(-c3ccc(F)cc3)c2-c2ccnc(Nc3ccccc3)n2)CC1 | 53.5 |
| CCNC(=O)O[C@H]1CN[C@H](C#Cc2cc3ncnc(Nc4ccc(OCc5cccc(F)c5)c(Cl)c4)c3s2)C1 | 1.8 |
| Clc1ccc(-c2nn3ncccc3c2-c2ccnc(Nc3ccccc3)n2)cc1 | 5.52 |
| Cc1cccc2c1NC(=O)/C2=N\Nc1ccc(S(N)(=O)=O)cc1 | 1.01 |
| COc1cc(/C=N/Nc2ncnc3[nH]ncc23)ccc1O | 3.78 |
| COc1cccc(-n2ncc3c(N/N=C/c4ccc(F)cc4)ncnc32)c1 | 4.03 |
| COc1cc(N2CCN(C(C)C)CC2)ccc1Nc1nc(Nc2ccc(F)cc2C(N)=O)c2cc[nH]c2n1 | 12.4 |

target: Casein kinase I isoform alpha (Homo sapiens) (UniProt P48729); conditions: at 1 µM

| SMILES | inhibition [%] |
| --- | --- |
| CCCN(CCS(C)(=O)=O)Cc1ccc(-c2ccc3ncnc(Nc4ccc(OCc5cccc(F)c5)c(Cl)c4)c3c2)o1 | 3.77 |
| CCn1c(-c2nonc2N)nc2c(C#CC(C)(C)O)ncc(OC3CCNCC3)c21 | 8.85 |
| CCn1c(-c2nonc2N)nc2c(C#CC(C)(C)O)nc(OC[C@H](N)c3ccccc3)cc21 | 11.4 |
| CC(=O)Nc1cccc(C#Cc2cncnc2Nc2ccc(OCc3cccc(F)c3)c(Cl)c2)c1 | 3.28 |
| Cc1ccc(O)cc1Nc1ccnc2cc(-c3ccccn3)ccc12 | 12.5 |
| CCn1c(-c2nonc2N)nc2cnc(Oc3cccc(NC(=O)c4ccc(N(C)C)cc4)c3)cc21 | 7.22 |
| NC(=O)c1sc(-n2cnc3ccc(C(F)(F)F)cc32)cc1OCc1ccccc1Br | 2.88 |
| CCc1nn2ncccc2c1-c1ccnc(NC2CC2)n1 | 15.9 |
| N#Cc1c(NC(=O)CN2CCOCC2)sc2c1CCCC2 | 6.01 |
| CN(C)CCOc1ccc(-c2nc(-c3ccncc3)c(-c3ccc4c(c3)CC/C4=N\O)[nH]2)cc1 | 7.2 |
| CCOc1ccc2c(-c3ccnc(Nc4cccc(C(F)(F)F)c4)n3)cnn2n1 | 0.35 |
| COc1cccc(-c2c[nH]c3c(N/N=C/c4ccncc4)ncnc23)c1 | 7.98 |
| c1cc(-c2cnn3nc(N4CCOCC4)ccc23)nc(NC2CC2)n1 | 15.8 |
| CNC(=O)c1cncc(/C=C/c2ccccc2Cl)c1 | -0.31 |
| c1ccc(-c2nc3n(c2-c2ccc4c(c2)OCO4)CCC3)nc1 | 60.1 |
| Fc1cccc(COc2ccc(Nc3ncnc4sc(-c5ccco5)cc34)cc2Cl)c1 | 3.14 |
| CC(C)(CO)CNC(=O)c1ccc2c(c1)/C(=N/Nc1ccc(S(N)(=O)=O)cc1)C(=O)N2 | 7.84 |

| SMILES | inhibition [%] |
| --- | --- |
| COc1ccc(-c2cc(-c3c[nH]nc3-c3ccccn3)ccn2)cc1 | 11.5 |
| CC(=O)NCc1cccc(C#Cc2cncnc2Nc2ccc(OCc3cccc(F)c3)c(Cl)c2)c1 | -0.4 |
| COc1ccc(CNC(=O)c2ccc(-c3cc(-c4nnc(C)o4)ccc3C)cc2)cc1 | 2.48 |
| O=S(=O)(CCNCc1ccc(-c2ccc3ncnc(Nc4ccc(OCc5cccc(F)c5)c(Cl)c4)c3c2)o1)c1ccccc1 | 6.02 |
| Nc1nc(-c2cccc(Cl)c2)c(-c2ccc3ncccc3n2)s1 | 5.89 |
| CS(=O)(=O)CCNCc1ccc(-c2ccc3ncnc(Nc4ccc(OCc5ccccc5)c(C(F)(F)F)c4)c3c2)o1 | 0.82 |
| CCN(CC)S(=O)(=O)c1ccc(OC)c(Nc2ncc(-c3ccccc3)o2)c1 | 1.02 |
| CS(=O)(=O)CCNCc1coc(-c2ccc3ncnc(Nc4ccc(OCc5ccccc5)cc4)c3c2)c1 | 4.42 |
| CCN1CCC(CC(=O)Nc2n[nH]c3nnc(-c4cccc(F)c4F)cc23)CC1 | -1.29 |
| CN1CCC(n2cnc(-c3ccc(F)cc3)c2-c2ccnc(Nc3ccccc3)n2)CC1 | 83.6 |
| CCNC(=O)O[C@H]1CN[C@H](C#Cc2cc3ncnc(Nc4ccc(OCc5cccc(F)c5)c(Cl)c4)c3s2)C1 | 1.43 |
| Clc1ccc(-c2nn3ncccc3c2-c2ccnc(Nc3ccccc3)n2)cc1 | 39.6 |
| Cc1cccc2c1NC(=O)/C2=N\Nc1ccc(S(N)(=O)=O)cc1 | 4.19 |
| COc1cc(/C=N/Nc2ncnc3[nH]ncc23)ccc1O | 13.7 |
| COc1cccc(-n2ncc3c(N/N=C/c4ccc(F)cc4)ncnc32)c1 | 4.98 |
| COc1cc(N2CCN(C(C)C)CC2)ccc1Nc1nc(Nc2ccc(F)cc2C(N)=O)c2cc[nH]c2n1 | 58.3 |
